In PubChem BioAssay (Tox21) one finds Potency and outcome data, which are given here for 20 compounds.

The nature of assay [1]: qHTS assay to test for compound auto fluorescence at 535 nm (green) in HEK293 cells (AID 720680).
Assay [2] in a line: qHTS assay to test for compound auto fluorescence at 460 nm (blue) in HEK293 cell free culture (AID 720681). The procedure, abridged: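 Blue fluorescence (Ex 405/Em 460 nm, triamterene-equivalent) was read immediately after pin transfer of compound or DMSO into medium (DMEM, 10% FBS) without cells.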
Background: Quantitative high-throughput screening tests each substance at several concentrations.

Assay [3] is described as follows: qHTS assay to test for compound auto fluorescence at 535 nm (green) in HEK293 cell free culture (AID 720682). Summed up:
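Green-label autofluorescence (485 nm excitation, 535 nm emission) measured on compound added to cell-free culture medium (DMEM, 10% FBS). Output is expressed relative to fluorescein.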

Assay [4] in a line: qHTS assay to test for compound auto fluorescence at 590 nm (red) in HEK293 cell free culture (AID 720683). Summed up:
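Red-channel autofluorescence of compounds in culture medium (DMEM, 10% FBS), no cells, measured at 540/590 nm. Rose Bengal sodium is the reference fluorophore for equivalence.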

Assay [5] in a line: qHTS assay to test for compound auto fluorescence at 590 nm (red) in HepG2 cell free culture (AID 720684). The procedure, abridged:
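Plate contents were MEM with 10% FBS plus test compound or DMSO, no cells. Fluorescence was recorded with 540 nm excitation and 590 nm emission.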

Assay [6] is described as follows: qHTS assay to test for compound auto fluorescence at 460 nm (blue) in HepG2 cell free culture (AID 720685). Summed up: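 Compound (23 nL) or DMSO pinned into cell-free MEM with 10% FBS; blue fluorescence read at 405/460 nm excitation/emission, expressed as auto-fluorescence equivalency to triamterene.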
Assay [7] can be described thus: qHTS assay to test for compound auto fluorescence at 460 nm (blue) in HepG2 cells (AID 720687). Summed up:
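Blue-channel autofluorescence (Ex/Em 405/460 nm, triamterene-equivalent) was measured after 1 hr compound exposure at 37 C, 5% CO2. Cells were HepG2, plated overnight at 37 C in MEM plus 10% FBS.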

Assay [8] has as its target Glucocorticoid receptor (Homo sapiens) (UniProt P04150). The assay can be described thus: qHTS assay to identify small molecule agonists of the glucocorticoid receptor (GR) signaling pathway (AID 720691; active = well fitted activation curve with a large enough effect in the signal ratio in the repeat runs, not every such curve was filed as active; the % refers to the signal ratio; note: potency is the fitted concentration of half-maximal effect). To be noted: GR-bla HeLa, beta-lactamase reporter ratio, 18 h; activation: at 62.4 µM (top of the series). The procedure, abridged: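 Reporter read-out: fluorescence intensity following 2 h room-temperature LiveBLAzer B/G FRET substrate loading. Prior step: GR-bla HeLa cells held 4 h, then treated 18 h at 37 C.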

Assay [9] has the same target. The assay can be described thus: qHTS assay to identify small molecule antagonists of the glucocorticoid receptor (GR) signaling pathway (AID 720692; active = well fitted inhibition curve with a large enough effect in the signal ratio in the repeat runs, not every such curve was filed as active; the % refers to the signal ratio). The procedure, abridged:
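Dexamethasone (5 nM final) stimulated a stably integrated GRE-beta-lactamase reporter in HeLa cells during 18 h co-incubation with compounds; signal was quantified as fluorescence intensity of B/G FRET substrate after 2 h.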

The nature of assay [10]: qHTS assay to test for compound auto fluorescence at 535 nm (green) in HepG2 cell free culture (AID 720686).

Results filed as inconclusive are left out. Some compounds were tested as several samples or in several runs, with calls that do not always agree. Active and inactive are the calls of the source. Unless noted, calls come from the whole dose curve; as a rule, active = well fitted curve in the direction sought with a large enough effect in the repeat runs; inconclusive = weak or mixed curves; inactive = flat fitted curve, though single readings scatter.

Sequence of Glucocorticoid receptor (Homo sapiens) (P04150 whole entry, looked up): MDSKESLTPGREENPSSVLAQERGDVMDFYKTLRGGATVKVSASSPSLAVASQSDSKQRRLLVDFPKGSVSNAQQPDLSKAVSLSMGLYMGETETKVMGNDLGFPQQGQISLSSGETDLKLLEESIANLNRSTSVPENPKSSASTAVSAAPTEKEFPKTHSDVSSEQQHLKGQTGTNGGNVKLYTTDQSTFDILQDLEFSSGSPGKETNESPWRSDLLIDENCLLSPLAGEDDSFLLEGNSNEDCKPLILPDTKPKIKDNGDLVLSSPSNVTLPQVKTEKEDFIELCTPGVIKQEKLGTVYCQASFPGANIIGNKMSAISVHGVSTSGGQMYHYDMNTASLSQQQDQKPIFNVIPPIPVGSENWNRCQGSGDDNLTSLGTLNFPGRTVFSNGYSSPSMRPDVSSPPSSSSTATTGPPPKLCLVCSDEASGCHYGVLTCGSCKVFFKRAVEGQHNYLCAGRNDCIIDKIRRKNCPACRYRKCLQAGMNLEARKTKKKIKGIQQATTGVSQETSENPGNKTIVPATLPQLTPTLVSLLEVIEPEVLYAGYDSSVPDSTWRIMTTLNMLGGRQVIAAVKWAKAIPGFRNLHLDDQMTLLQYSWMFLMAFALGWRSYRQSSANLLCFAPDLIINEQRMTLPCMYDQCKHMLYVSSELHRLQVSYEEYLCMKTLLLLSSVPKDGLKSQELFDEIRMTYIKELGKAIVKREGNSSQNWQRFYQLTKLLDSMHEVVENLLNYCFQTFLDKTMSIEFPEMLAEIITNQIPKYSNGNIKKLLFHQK

On to `CC[C@@H](C(=O)[C@@H](C)[C@@H](O)[C@H](C)[C@@H]1O[C@@H]([C@@H](CC)C(=O)O)CC[C@@H]1C)[C@H]1O[C@]2(C=C[C@@H](O)[C@]3(CC[C@@](C)([C@H]4CC[C@](O)(CC)[C@H](C)O4)O3)O2)[C@H](C)C[C@@H]1C`, for which the Potency entry in assay [1], in [2], in assay [3], in assay [4] and in assay [5] was “inactive” in each case. Further, the call in assay [6] and in assay [7] was inactive.
On to `O=C1/C(=C\c2cccs2)CCC/C1=C\c1cccs1`, for which the Potency entry in assay [1], in [2], in [3], in [4], in [5] and in assay [8] was “inactive” throughout. For the same compound, the result in [6] and in assay [7] was inactive.
For the compound `NNc1nnc(Cc2ccncc2)c2ccccc12`, the Potency result in assay [1], in assay [2], in [3], in [4], in assay [5] and in assay [9] was “inactive” in each case. Besides, the compound was called inactive in assay [6] and in assay [7].
Turning to `NCCCNCCCCNC(=O)C(O)NC(=O)CCCCCCN=C(N)N` (configuration not stated), the Potency entry in assay [1], in assay [2], in assay [3], in assay [4], in assay [5] and in assay [8] was “inactive” in each case. The Potency result in [9] is “inactive”. For the same compound, the call in assay [6] and in [7] was inactive.
As for `O=C1CCC(=O)N1CO`, the Potency result in [1], in assay [2], in assay [3], in assay [4], in assay [5] and in assay [8] was “inactive” throughout. Further, the Potency entry in assay [9] is “inactive”. The compound was called inactive in assay [6] and in [7].
For `CC(C)c1nc(N(C)S(C)(=O)=O)nc(-c2ccc(F)cc2)c1/C=C/C(O)CC(O)CC(=O)O` (configuration not stated), the Potency entry in assay [1], in assay [2], in assay [3], in [4], in [5] and in [8] was “inactive” each time. Besides, in [9], the Potency entry is “inactive”. In addition, the compound was classed as inactive in [6] and in [7].
With `CCOC(=O)C1=C[C@@H](OC(CC)CC)[C@H](NC(C)=O)[C@@H](N)C1`, the Potency result in assay [1], in assay [2], in assay [3], in assay [4], in assay [5] and in assay [8] was “inactive” throughout. Further, in assay [9], the Potency result is “inactive”. Besides, the result in [6] and in assay [7] was inactive.
In the case of `CC1(C)C2CC[C@]3(C)[C@H](C(=O)C=C4[C@@H]5C[C@@](C)(C(=O)O)CC[C@]5(C)CC[C@]43C)[C@@]2(C)CC[C@@H]1O[C@H]1O[C@H](C(=O)O)[C@@H](O)[C@H](O)[C@H]1O[C@@H]1O[C@H](C(=O)O)[C@@H](O)[C@H](O)[C@H]1O` (some centres not stated), the Potency result in [1], in assay [2], in [3], in assay [4] and in assay [5] was “inactive” each time. In addition, the outcome in assay [6] and in [7] was inactive.
Turning to `CC1CS(=O)(=O)CCN1/N=C/c1ccc([N+](=O)[O-])o1` (configuration not stated), the Potency entry in [1], in assay [2], in [3], in assay [4], in assay [5] and in assay [8] was “inactive” throughout. Further, in assay [9], the Potency result was “inactive”. For the same compound, the compound was called inactive in assay [6] and in assay [7].
With `CO[C@H]1C=CO[C@@]2(C)Oc3c(C)c(O)c4c(O)c(c5c(nc6cc(C)ccn65)c4c3C2=O)NC(=O)/C(C)=C\C=C[C@H](C)[C@H](O)[C@@H](C)[C@@H](O)[C@@H](C)[C@H](OC(C)=O)[C@@H]1C`, the Potency result in assay [1], in assay [2], in assay [3], in assay [4] and in assay [10] was “inactive” throughout. The result in [6] was inactive.
`CC(Oc1ccccc1)C(=O)N[C@@H]1C(=O)N2[C@@H]1SC(C)(C)[C@@H]2C(=O)O` (some centres not stated): the Potency result in [1], in [2], in [3], in assay [4], in [5] and in assay [8] was “inactive” each time. Moreover, the compound was classed as inactive in assay [6] and in [7].
On to `O=C(Cc1cccs1)N[C@@H]1C(=O)N2C(C(=O)[O-])=C(C[n+]3ccccc3)CS[C@H]12`, for which the Potency entry in [1], in assay [2], in assay [3], in assay [4], in assay [10] and in assay [8] was “inactive” in each case. Besides, in assay [9], the Potency result is “inactive”. Further, the compound was classed as inactive in assay [6] and in [7].
`CCCCCCOc1ccc(C(=N)N(CCCC)CCCC)c2ccccc12`: the Potency result in [1], in [2], in assay [3], in [4] and in assay [10] was “inactive” each time. For the same compound, the compound was classed as inactive in assay [6] and in assay [7].
Consider `CNCC(O)c1ccc(OC(=O)C(C)(C)C)c(OC(=O)C(C)(C)C)c1` (configuration not stated), for which the Potency entry in assay [1], in [2], in [3], in assay [4], in assay [10] and in assay [9] was “inactive” in each case. The compound was classed as inactive in assay [6] and in assay [7].
With `CCOC(=O)Cc1cccc(-c2cc(CCCCCCc3ccc(O[C@H]4O[C@H](COC(C)=O)[C@@H](OC(C)=O)[C@H](OC(C)=O)[C@@H]4OC(C)=O)c(-c4cccc(CC(=O)OCC)c4)c3)ccc2O[C@H]2O[C@H](COC(C)=O)[C@@H](OC(C)=O)[C@H](OC(C)=O)[C@@H]2OC(C)=O)c1`, the Potency result in [1], in assay [2], in [3], in assay [4], in assay [10] and in assay [8] was “inactive” in each case. The outcome in assay [6] and in assay [7] was inactive.
For the compound `O=C(O)c1cccc(/C=C2/C[C@@H]3[C@@H](/C=C/[C@@H](O)C4CCCCC4)[C@H](O)C[C@@H]3O2)c1`, the Potency result in [1], in assay [2], in assay [3], in assay [4], in assay [10] and in assay [8] was “inactive” in each case. For the same compound, the Potency result in assay [9] was “inactive”. Further, in assay [6], the compound was called inactive.
As to `N=C(N)c1ccc(OCCCOc2ccc(C(=N)N)cc2Br)c(Br)c1`, the Potency entry in [1], in assay [2], in assay [3], in assay [5] and in assay [10] was “inactive” in each case. The compound was classed as inactive in assay [6] and in [7].
Take `COc1cc(C[C@@H]2NCCc3cc(O)c(O)cc32)cc(OC)c1OC`: the Potency result in assay [1], in assay [2], in [3], in assay [4], in [10] and in assay [8] was “inactive” in each case. Further, the Potency entry in assay [9] is “inactive”. Further, the call in assay [6] and in [7] was inactive.
With `CO[C@@H]1[C@@H](O[C@@H]2O[C@H](C)[C@@H](O[C@H]3C[C@@](C)(O)[C@@H](OC(=O)CC(C)C)[C@H](C)O3)[C@H](N(C)C)[C@H]2O)[C@@H](CC=O)C[C@@H](C)[C@@H](O)/C=C/C=C/C[C@@H](C)OC(=O)C[C@H]1O`, the Potency entry in assay [1], in assay [2], in assay [3], in [4], in [10] and in assay [9] was “inactive” each time. In addition, the compound was called inactive in assay [6] and in assay [7]. The Potency in assay [8] is 4.25 µM (active) and inactive.
For the compound `CCCCCc1ccc(C)cc1O`, the Potency result in assay [1], in assay [2], in assay [3], in assay [4], in assay [10] and in [9] was “inactive” throughout. Moreover, the call in assay [6] and in assay [7] was inactive.
